The record followed here is the supplement of paper PMC10338343.

The subject of test [1] is MILI (PIWIL2) piRISC loaded with L1MC piRNA (26 nt). The test can be described thus: pre-steady-state target cleavage rate (min^-1); guide: L1MC piRNA 5'p-UAACUAAAUACUAUGCAAGCUGUAGG; higher = faster piRNA-guided slicing of the target. In outline:
(§1)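 For Cleave-'n-Seq, a transcribed, DNA-blocked target RNA library […] met 1 nM active affinity-purified piRISC with one synthetic guide at 33 °C for 0–8 or 0–960 min in HEPES–potassium acetate buffer, with or without 500 nM GTSF1 partner protein. Uncleaved targets were sequenced and normalised to depth and weakly complementary targets, with three trials pooled and k3 capped at 0.0001 min^-1. A burst-and-steady-state fit supplied the pre-steady-state cleavage rate.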

Test [2] has as its system EfPiwi piRISC loaded with L1MC piRNA (26 nt). In words: pre-steady-state target cleavage rate (min^-1); auxiliary factor: 500 nM Ephydatia muelleri Gtsf1; guide: L1MC piRNA 5'p-UAACUAAAUACUAUGCAAGCUGUAGG; MIWI and MILI are mouse PIWI proteins and EfPiwi is from a freshwater sponge; tags in brackets are library labels; higher = faster piRNA-guided slicing of the target. The procedure, abridged:
as §1

The mark [3] stands for this setting: auxiliary factor: 500 nM mouse GTSF1.
The mark [4] stands for this setting: auxiliary factor: none (no GTSF1).

± gives the standard deviation.

Consider “UCCUGGUACAGCUUGCAUAGUAUUUAGUUG [g2:g24:cont:t1G]”, for which the entries for the “pre-steady-state target cleavage rate” value in test [1] (setting [3]), in test [1] (setting [4]) and in test [2] were 0.218 ± 0.018, 0.00995 ± 0.003 and 0.0182 ± 0.0065, respectively.
On the same counts, the results for UCCUGCUACAGCUUGCAUAGUAUUUAAGUUA are 0.365 ± 0.043, 0.00882 ± 0.0027 and 0.00777 ± 0.0034.
On the same counts, the results for UCCUGGAAGAGCUUGCAUAGUAUUUAGUAA are 0.201 ± 0.014, 0.00564 ± 0.0021 and 0.00426 ± 0.0021.
In the case of UCCUGGUACAGCUUGCAUAGUAUUUAGUGA, the entries for the “pre-steady-state target cleavage rate” value in test [1] (setting [3]), in test [1] (setting [4]) and in test [2] were 0.129 ± 0.021, 0.00389 ± 0.0025 and 0.00447 ± 0.0018, respectively.
Regarding UCCUGCAACAGCUUGCAUAGUAUUUAGUUA, the “pre-steady-state target cleavage rate” value turned out to be 0.398 ± 0.028 in test [1] (setting [3]), 0.0107 ± 0.0034 in test [1] (setting [4]) and 0.0741 ± 0.018 in test [2].
As for UCCUGGAAGAGCUUGCAUAGUAAUUAGUUA, the “pre-steady-state target cleavage rate” value in test [1] (setting [3]) came to 0.177 ± 0.015; in test [1] (setting [4]), 0.00468 ± 0.0028; in test [2] it was 0.00806 ± 0.0027.
On the same counts, the results for UCCUGGAUCAGCUUGCAUAGUUUUUAGUUA are 0.0479 ± 0.0086, 0.00873 ± 0.0021 and 0.00592 ± 0.0018.
On the same counts, the results for UCCUGGAUCAGGAUGCAUAGUAUUUAGUUA are 0.156 ± 0.012, 0.00724 ± 0.0018 and 0.0121 ± 0.0027.
For UCCUGGAUGUGUUUGCAUAGUAUUUAGUUA the same measures were 0.16 ± 0.019, 0.00817 ± 0.0033 and 0.0181 ± 0.0055.
In the case of UCCUGGAUCUGCUUGCAUAGUUUUUAGUUA, the figures for the “pre-steady-state target cleavage rate” value in test [1] (setting [3]), in test [1] (setting [4]) and in test [2] were 0.0213 ± 0.0057, 0.00511 ± 0.002 and 0.00787 ± 0.0041, respectively.
For UCCUGGAACUGCUUGCAUUGUAUUUAGUUA the same measures were 0.177 ± 0.015, 0.00842 ± 0.0019 and 0.00574 ± 0.0019.
As for UCCUGGAUGUCCUUGCAUAGUAGUUAGUUA, the “pre-steady-state target cleavage rate” value in test [1] (setting [3]) was 0.13 ± 0.036; in test [1] (setting [4]) it was 0.00421 ± 0.002; in test [2] it was 0.00555 ± 0.0031.
Regarding UCCUGCAACACCUUGCAUAGUAUUUAGUUA, the “pre-steady-state target cleavage rate” value in test [1] (setting [3]) turned out to be 0.192 ± 0.026; in test [1] (setting [4]), 0.00568 ± 0.0027; in test [2], 0.0123 ± 0.0034.
For UCCUGCUACAGCUUGCAUAGUAUUUAGUCUA the same measures were 0.116 ± 0.02, 0.00343 ± 0.0029 and 0.00636 ± 0.0024.
Regarding UCCUGCUACAGCUUGCAUGUAUUUAGUUA, the “pre-steady-state target cleavage rate” value worked out at 0.104 ± 0.02 in test [1] (setting [3]), 0.00362 ± 0.0023 in test [1] (setting [4]) and 0.00438 ± 0.0028 in test [2].
On the same counts, the results for UCCUGCUACAACUUGCAUAGUAUUUAGUUA are 0.247 ± 0.023, 0.00739 ± 0.0024 and 0.00776 ± 0.0029.
Regarding UCCUGGUACAGGAUGCAUAGUAUUUAGUAA, the “pre-steady-state target cleavage rate” value in test [1] (setting [3]) was 0.172 ± 0.021; in test [1] (setting [4]) it was 0.00595 ± 0.002; in test [2], 0.00412 ± 0.002.
